Hits are enriched below; roughly 1.2% of the tested compounds scored in any of these assays.
C2C12 statin: suppression of simvastatin myotoxicity | AID 602340 | rescue of ATP level, % at 7.49 µM | 0.78% of 330,000 active | C2C12 myotubes + simvastatin, ATP luminescence, 48 h; scaled: DMSO 0, geranylgeraniol control 100;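 active = mean ATP rescue above about 67%, or every replicate alone reaching that limit, limit read from the data, passing the limit was not always enough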;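 also: myotubes were challenged with 10 µM simvastatin during compound exposure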
NSD2 HMT inh: NSD2 (human) methyltransferase inhibition | O96028 | NSD2 peptide methylation, AlphaScreen, 120 min | inhibition, % at 12.5 µM | 0.54% of 310,000 active | AID 743445; in the data active = inhibition above about 50%
miR-122 sensor: miR-122 inhibition in Huh7 cells | Huh7 miR-122 Renilla luciferase sensor, 48 h; neutral wells = 0, positive control = 100 | activation (reporter increase), % at 12.5 µM | 0.3% of 340,000 active;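 active = mean replicate activation score at least 90 and every replicate individually at or above 90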;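 also: higher luciferase means less miR-122 activity so hits act as miR-122 inhibitors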
PglD inh: inhibitors of Campylobacter jejuni PglD acetyltransferase; inhibition, % at 12.5 µM; 0.098% of 360,000 active; purified PglD enzyme, DTNB colorimetric CoA detection; in the data active = inhibition above about 16%, passing the limit was not always enough
A number is an active result; . = inactive; / = no result shown; [ ] = dose if it differs, or a comment.

SMILES | C2C12 statin | NSD2 HMT inh | miR-122 sensor | PglD inh
Nc1ncc(Br)cc1S(=O)(=O)NC1CCCCC1 | . | . | 126.0 | .
COc1ccc(CN(C)C[C@@H]2OCCCC[C@H](C)Oc3ccc(NS(=O)(=O)c4ccc(F)cc4)cc3C(=O)N([C@H](C)CO)C[C@@H]2C)cc1 | / | / | . | .
COc1ccc(OCC(=O)Nc2nnc(S(=O)(=O)N3CCCCCC3)s2)cc1 | 113 | / | . | .
Cc1ccc(C(=O)COC(=O)CCC(=O)Nc2ccccc2Cl)cc1[N+](=O)[O-] | / | . | . | .
CC(C)NC(=O)N(C)C[C@H]1Oc2ccc(N(C)C)cc2CC(=O)N([C@@H](C)CO)C[C@H]1C | . | / | . | .
COc1ccc(S(=O)(=O)N(C)C[C@H]2OCCCC[C@H](C)Oc3ccc(NC(=O)Cc4ccccc4)cc3C(=O)N([C@@H](C)CO)C[C@@H]2C)cc1 | / | / | . | .
CCCCn1c(C(C)NC(=O)c2cccs2)nc2ccccc21 (configuration not stated) | 134.8 | . | . | .
COc1ccccc1NS(=O)(=O)c1ccc(C(=O)N2CCCCCC2)cc1 | / | . | / | /
COC(=O)c1cccc(N2C(=O)c3ccccc3S2(=O)=O)c1 | / | . | . | .
C[C@H](CO)N1C[C@H](C)[C@H](CN(C)CC2CC2)Oc2cc(C3=CCCC3)ccc2S1(=O)=O | . | / | . | .
Cc1ccc(NC(=O)CO/N=C(\N)c2ccccc2)cc1C | 95 | . | . | .
O=C(Cc1cccs1)Nc1ccc(S(=O)(=O)N2CCCCC2)cc1 | . | . | 132 | .
CC(C)NC(=O)N(C)C[C@@H]1Oc2c(NC(=O)c3ccncc3)cccc2C(=O)N([C@H](C)CO)C[C@H]1C | . | / | . | .
CCN(C(=O)c1cnc(N2CCN(c3ncccn3)CC2)c2ccccc12)c1cccc(Cl)c1 | 110 | . | . | .
O=C(c1cnccn1)N1CCN(C/C=C/c2ccccc2)CC1 | 102 | . | . | .
Cc1ccc(S(=O)(=O)Nc2ccc3c(c2)CC(=O)N([C@@H](C)CO)C[C@@H](C)[C@H](CN(C)Cc2ccc(C(=O)Nc4ccccc4N)cc2)O3)cc1 | . | / | . | .
COc1ccc(-n2c(N)c(C(=O)NCC3CCCO3)c3nc4ccccc4nc32)c(OC)c1 (configuration not stated) | . | . | . | .
COc1ccc(C(=O)/C=C(\C)Nc2ccc(NC(C)=O)cc2)cc1 | . | . | . | .
C[C@H]1CN([C@@H](C)CO)C(=O)c2cccc(NS(=O)(=O)c3cccs3)c2O[C@@H]1CN(C)Cc1ccc(Oc2ccccc2)cc1 | 83.2 | / | . | .
COc1ccccc1S(=O)(=O)N[C@H]1C=C[C@@H](CC(=O)N2CCCCC2)O[C@H]1CO | . | / | / | .
Nc1ccccc1S(=O)(=O)c1ccccc1N | . | . | . | .
Cc1c(C(=O)OCC(C)(C)CN(C)C)oc2ccccc12 | 95 | . | . | .
CC(=O)c1ccc(OCC(O)CN2CCN(CC(O)COc3ccc(C(C)=O)cc3)CC2)cc1 (configuration not stated) | 109.2 | . | . | .
Cc1cccc(-c2nnc3n2N=C(c2ccccc2Br)CS3)c1 | 103 | . | . | .
COc1ccc(CC(C)N2CCN(Cc3ccccc3)CC2)c(OC)c1 (configuration not stated) | 95.6 | . | . | .
SMILES | C2C12 statin | NSD2 HMT inh | miR-122 sensor | PglD inh
Cc1noc(C)c1NC(=O)Nc1ccc2c(c1)CC(=O)N([C@@H](C)CO)C[C@H](C)[C@@H](CN(C)Cc1ccc(Cl)c(Cl)c1)O2 | . | / | 108.8[16.7 µM] | .
O=C(Nc1nc2ccc(S(=O)(=O)N3CCCC3)cc2s1)C1CCCCC1 | / | . | 130 | .
C[C@@H]1CN([C@@H](C)CO)C(=O)Cc2cc(NC(=O)Nc3ccc(F)cc3)ccc2O[C@@H]1CN(C)Cc1ccc(Cl)c(Cl)c1 | 108.0 | / | . | .
C[C@H](CO)N1C[C@H](C)[C@@H](CN(C)Cc2ccc(-c3ccccc3)cc2)Oc2ncc(C#CCN(C)C)cc2C1=O | . | / | . | .
C[C@@H](NC(=O)[C@@H]1[C@@H](CO)[C@@H]2Cn3c(cccc3=O)[C@H]1N2Cc1ccncc1)c1ccccc1 | . | / | . | /
CSc1ccc(CNc2ccccn2)cc1 | 81.6 | . | . | .
O=S(=O)(NCc1cccnc1)c1ccc(Cl)c2ccccc12 | . | . | 174.7 | .
COc1ccc(CN(C)C[C@@H]2Oc3ccc(NC(=O)Cc4cn(C)c5ccccc45)cc3CC(=O)N([C@H](C)CO)C[C@H]2C)cc1 | 81 | / | . | .
COc1ccc(C(=O)c2nc3c(n2O)CCCC3)cc1OC | 122.5 | / | . | .
CCCNC(=O)c1ccc(CNc2c(N3CCC(C(=O)OCC)CC3)c(=O)c2=O)cc1 | 133 | . | . | .
Clc1ccc(C[n+]2csc3ccccc32)cc1 | / | . | / | /
C[C@@H]1CCCCO[C@@H](CN(C)Cc2ccc(C(F)(F)F)cc2)[C@H](C)CN([C@H](C)CO)C(=O)c2cc(NC(=O)c3ccncc3)ccc2O1 | . | / | . | .
CC(=O)OCCNc1cc(N2CCN(C)CC2)c2noc3c2c1C(=O)c1ccccc1-3 | . | / | . | .
COc1ccc(NC(=O)N(C)C[C@@H]2OCCCC[C@H](C)Oc3ccc(NS(=O)(=O)c4ccc(C)cc4)cc3C(=O)N([C@H](C)CO)C[C@H]2C)cc1 | / | / | . | 17
Cc1cc(F)ccc1S(=O)(=O)NCC(c1ccc2c(c1)OCO2)N1CCOCC1 (configuration not stated) | . | . | / | .
Clc1ccc(CNc2nc(N3CCOCC3)nc(N3CCOCC3)n2)cc1 | . | . | 129 | /
NC(=O)COC(=O)C(Cc1ccccc1)NS(=O)(=O)c1ccccc1F (configuration not stated) | 109 | . | . | .
COc1ccc(CN2CCn3ncc(C(=O)Nc4cccc(C)c4)c3C2=O)cc1 | 124 | . | . | .
CCNc1nc(SCc2ccccc2)nc(N2CCOCC2)n1 | 99 | . | . | .
COc1ccc(Br)cc1CNC(=O)Nc1cccs1 | . | . | 106 | .
Cc1cc(C)cc(NS(=O)(=O)c2cc(Br)cnc2N)c1 | . | . | 97.7 | .
CC1(C)NC(=O)N(CNc2cc(Cl)ccc2Cl)C1=O | 100 | . | . | .
CC(O)[C@H]1CNC(=O)C(=O)N1CC1CCCCC1 (some centres not stated) | . | / | . | .
CC1(Cc2cccc(F)c2)C(=O)Nc2ccc(S(=O)(=O)NC3CCCCC3)cc21 (configuration not stated) | 164 | . | . | .
O=C(O/N=C1\CCS(=O)(=O)c2sccc21)c1ccccc1 | . | . | 170.0 | .
CCCCCCn1c(C(C)O)nc2ccccc21 (configuration not stated) | 110.9 | . | . | .
CCc1cc[n+](C2=C([O-])c3ccccc3C(=O)/C2=N\S(=O)(=O)c2cccs2)cc1 | / | 82 | / | /
CCC(C)[C@H]1COCCS(=O)(=O)N1Cc1ccc(Br)cc1 (some centres not stated) | 117 | / | . | .
CCCc1cn(CC[C@@H]2CC[C@H](NC(=O)C3CC3)[C@@H](CO)O2)nn1 | . | / | / | .

Bioassay records (PubChem BioAssay)
